Data as given in PubChem BioAssay AID1159580 (chemical genetic matrix, 2015).
Screen size: about 5,500 compounds; about 2,000 (36%) were called active. Inconclusive results (about 18%) are left out. Cut-off read from the data, not from the text of the source: active = normalized growth mostly below about 0.91 (no sharp cut-off); inconclusive = no clear call, values can overlap the other calls; inactive = mostly above about 0.92. The list shows a part of the results.

Assay: chemical genetic growth profiling, strain panel (AID 1159580);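 note: tested at 20 µM; growth read once vehicle control cultures reached saturation at 30 °C; 1 = growth at the plate median or of vehicle wells; lower values mean less growth of the strain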
Conditions: S. cerevisiae deletion strains, growth OD

Measured: normalized growth

CSc1ccc(C(=O)c2[nH]c(=O)[nH]c2C)cc1
inactive: locus YAL013W, strain DEP1, active compounds read low 0.943 | locus YAL040C, strain CLN3, active compounds read low 1.06 | locus YCL061C, strain MRC1 (second series), active compounds read low 0.991 | locus YDR363W, strain ESC2, active compounds read low 0.934 | locus YER002W, strain NOP16, active compounds read low 0.978 | locus YGR078C, strain PAC10, active compounds read low 1 | locus YMR307W, strain GAS1, active compounds read low 1.01 | locus YNL128W, strain TEP1, active compounds read low 0.981 | locus YNL175C, strain NOP13, active compounds read low 0.985 | locus YNL197C, strain WHI3, active compounds read low 0.994 | locus YNL224C, strain SQS1, active compounds read low 0.994 | locus YOR083W, strain WHI5 (second series), active compounds read low 0.96

CC[C@@H]1OC(=O)C[C@@H](O)[C@H](C)[C@@H](O[C@@H]2O[C@H](C)[C@@H](O)[C@H](N(C)C)[C@H]2O)[C@@H](CCN2C[C@H](C)C[C@H](C)C2)C[C@@H](C)C(=O)/C=C/C(C)=C\[C@@H]1CO[C@@H]1O[C@H](C)[C@@H](O)[C@@H](OC)[C@H]1OC
inactive: locus YAL021C, strain ccr4, active compounds read low 1 | locus YAL026C, strain drs2, active compounds read low 0.994 | locus YAL030W, strain snc1, active compounds read low 0.996 | locus YBL061C, strain skt5, active compounds read low 0.99 | locus YBR009C, strain hhf1, active compounds read low 1 | locus YBR023C, strain chs3, active compounds read low 0.997 | locus YBR171W, strain sec66, active compounds read low 1.01 | locus YBR231C, strain swc5, active compounds read low 0.986 | locus YBR279W, strain paf1, active compounds read low 0.982 | locus YCL011C, strain gbp2, active compounds read low 0.971 | locus YCL016C, strain dcc1, active compounds read low 0.967 | locus YCL069W, strain vba3, active compounds read low 1.02 | locus YCR088W, strain abp1, active compounds read low 1.01 | locus YDL005C, strain med2, active compounds read low 0.994 | locus YDL040C, strain nat1, active compounds read low 0.996 | locus YDR001C, strain nth1, active compounds read low 1.01 | locus YDR069C, strain doa4, active compounds read low 0.992 | locus YDR137W, strain rgp1, active compounds read low 1 | locus YDR159W, strain sac3, active compounds read low 0.931 | locus YDR195W, strain ref2 0.972 | locus YDR297W, strain sur2, active compounds read low 1.01 | locus YDR334W, strain swr1, active compounds read low 0.995 | locus YDR335W, strain msn5, active compounds read low 1.01 | locus YDR392W, strain spt3, active compounds read low 0.887 | locus YEL003W, strain gim4, active compounds read low 1.01 | locus YEL037C, strain rad23, active compounds read low 1.01 | locus YEL061C, strain CIN8 (second series), active compounds read low 1.01 | locus YER015W, strain faa2, active compounds read low 1 | locus YER016W, strain bim1, active compounds read low 0.993 | locus YER111C, strain swi4, active compounds read low 1 | locus YER155C, strain BEM2 (second series), active compounds read low 1 | locus YFR010W, strain ubp6, active compounds read low 1 | locus YGL167C, strain pmr1, active compounds read low 1 | locus YGL173C, strain kem1, active compounds read low 0.981 | locus YGL227W, strain vid30, active compounds read low 0.987 | locus YGL240W, strain doc1, active compounds read low 0.975 | locus YGL253W, strain hxk2, active compounds read low 1.01 | locus YHR013C, strain ard1, active compounds read low 0.955 | locus YHR027C, strain rpn1, active compounds read low 1 | locus YHR030C, strain SLT2, active compounds read low 0.978 | locus YHR079C, strain IRE1, active compounds read low 0.971 | locus YHR142W, strain chs7, active compounds read low 0.983 | locus YJL092W, strain hpr5, active compounds read low 1.01 | locus YJL095W, strain BCK1 (second series), active compounds read low 0.996 | locus YJL095W, strain BCK1, active compounds read low 0.974 | locus YJL115W, strain asf1, active compounds read low 1.01 | locus YJL129C, strain trk1, active compounds read low 1 | locus YJL154C, strain vps35, active compounds read low 1.02 | locus YJL164C, strain tpk1, active compounds read low 1.03 | locus YJL166W, strain qcr8, active compounds read low 1.02 | locus YJR066W, strain TOR1, active compounds read low 0.939 | locus YKL160W, strain elf1, active compounds read low 0.974 | locus YKR026C, strain gcn3, active compounds read low 0.997 | locus YKR091W, strain srl3, active compounds read low 1 | locus YLL001W, strain dnm1, active compounds read low 1 | locus YLL026W, active compounds read low 0.993 | locus YLL041C, strain sdh2, active compounds read low 1.01 | locus YLR027C, strain aat2, active compounds read low 0.994 | locus YLR113W, strain HOG1, active compounds read low 1 | locus YLR221C, strain rsa3, active compounds read low 0.99 | locus YLR258W, strain gsy2, active compounds read low 0.992 | locus YLR262C, strain YPT6 (second series), active compounds read low 1.03 | locus YLR320W, strain mms22, active compounds read low 0.981 | locus YLR342W, strain FKS1, active compounds read low 0.984 | locus YLR357W, strain rsc2, active compounds read low 0.987 | locus YLR370C, strain arc18, active compounds read low 0.99 | locus YLR384C, strain iki3, active compounds read low 0.981 | locus YML120C, strain ndi1, active compounds read low 1.01 | locus YMR058W, strain fet3, active compounds read low 1 | locus YMR125W, strain sto1, active compounds read low 0.996 | locus YMR129W, active compounds read low 1 | locus YMR205C, strain PFK2, active compounds read low 1.01 | locus YMR231W, strain pep5, active compounds read low 1 | locus YNL071W, strain lat1, active compounds read low 1.02 | locus YNL183C, strain NPR1, active compounds read low 0.955 | locus YNL209W, strain ssb2, active compounds read low 1 | locus YNL248C, strain rpa49, active compounds read low 1 | locus YNL322C, strain KRE1 (second series), active compounds read low 0.997 | locus YNR049C, strain mso1, active compounds read low 1 | locus YOR001W, strain rrp6, active compounds read low 0.994 | locus YOR070C, strain gyp1, active compounds read low 0.999 | locus YOR080W, strain dia2, active compounds read low 1.01 | locus YOR083W, strain WHI5, active compounds read low 0.943 | locus YOR106W, strain vam3, active compounds read low 1.01 | locus YOR231W, strain MKK1, active compounds read low 0.976 | locus YOR265W, strain rbl2, active compounds read low 1 | locus YOR270C, strain vph1, active compounds read low 0.976 | locus YOR290C, strain snf2, active compounds read low 0.978 | locus YPL051W, strain arl3, active compounds read low 0.998 | locus YPL078C, strain atp4, active compounds read low 0.991 | locus YPL106C, strain sse1, active compounds read low 0.963 | locus YPL240C, strain hsp82, active compounds read low 1 | locus YPL256C, strain CLN2, active compounds read low 0.952
